Measured values: PubChem BioAssay
Inconclusive results are not listed. Activity calls are given as the source filed them.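 How the source made its calls, unless noted: active means response below a set limit, under 55% cells CD8-positive and vesicle-bound, and CD8 cells' 90th-percentile brightness under 279; inactive means the rest.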

Columns and labels:
[1] = yeast TOR pathway RPL19A-GFP modulators, primary screen, cell-based, S. cerevisiae, multiplex flow cytometry (AID 1862; in the data active means percent of DMSO control GFP below about 86%;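 further: lower values mimic rapamycin by blocking the RPL19A rise seen in DMSO cells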); conditions: S. cerevisiae RPL19A-GFP strain, flow cytometry fluorescence, 3 h; at 10 µM; stronger effect = lower value
[2] = modulators of MEP2-GFP levels in yeast, primary screen, S. cerevisiae, multiplex flow cytometry (AID 1867;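 active means GFP response, as percent of the DMSO control, above the screen-wide mean plus 3 SD, about 139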;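 further: median GFP channel fluorescence of barcode-gated MEP2-GFP cells measured by flow cytometry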); conditions: S. cerevisiae MEP2-GFP strain, 3 h, at 10 µM, stronger effect = higher value, 100% means same as DMSO wells
[3] = modulators of CIT2-GFP expression in yeast, primary screen, S. cerevisiae, GFP fusion, multiplex flow cytometry (AID 1870;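 active means percent response above a set limit, the screen-wide mean plus 3 SD, cut at about 130% in these data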;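 further: barcoded CIT2-GFP strain pooled with four other GFP strains with rapamycin as positive control; median GFP fluorescence per well over plate mean of DMSO wells so 100% = DMSO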); conditions: 3 h, at 10 µM, stronger effect = higher value
[4] = modulators of LAP4-GFP expression in yeast, primary screen, S. cerevisiae, multiplex flow cytometry (AID 1873;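 active means GFP signal, as percent of the solvent control, above the screen mean plus 3 SD, about 149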); conditions: 3 h, at 10 µM, stronger effect = higher value
[5] = modulators of AGP1-GFP expression in yeast TOR pathway, primary screen, cell-based, multiplex flow cytometry, S. cerevisiae (AID 1887;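 active means GFP signal above the screen-wide mean plus 3 SD, that is over about 124.5% of the solvent control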;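 further: AGP1-GFP fusion strain of S. cerevisiae within a five-strain barcoded multiplex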); conditions: 3 h, at 10 µM, stronger effect = higher value
[6] = inhibitors of CD8+ T cell-vesicle binding, pilot screen, LFA-1/ICAM-1 modulator project, MLPCN validation set, flow cytometry (AID 2523); conditions: 2C mouse CD8+ T cells, at 7 µM, stronger effect = lower value; double positive events: measured here: CD8+/vesicle+ event percentage;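 on vesicle binding response: mean PE anti-B7-1 fluorescence of CD8+ cells relative to row control; 100% = QL9-loaded vesicles with DMSO vehicle in the same plate row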
[7] = molecular target: Integrin beta-1 (Homo sapiens) + Integrin alpha-4 (Homo sapiens) (UniProt P13612+P05556); assay: inhibition of HUTS-21 binding to VLA-4, pilot screen, VLA-4 allosteric modulator project, U937 cells, HUTS-21 mAb, flow cytometry, validation set (AID 2674;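 active means inhibition above 50%, about 3 SD of the validation set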;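 further: antibody binding induced by the VLA-4 ligand LDV present at three times its Kd; 0% = LDV ligand with antibody and no compound and 100% = antibody without LDV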); conditions: HUTS-21 LIBS mAb binding, at 6.7 µM, stronger effect = higher value, binding induced by LDV ligand
[8] = superoxide lowering in aged yeast cells, pilot screen, validation compound set (AID 2706;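 active means superoxide response below 65% of plate, a cut near 3 SD across the whole screen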;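 further: yeast exposed to compound for one week at 30 degrees C before staining; 100% = mean of all compound wells on the same plate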); conditions: S. cerevisiae aging, superoxide DHE fluorescence; at 10 µM, stronger effect = lower value
[9] = molecular target: Beta-adrenergic receptor kinase 1 (Homo sapiens) (UniProt P25098); assay: GRK2 binders displacing RNA aptamer, biochemical, validation, human GRK2, bead flow cytometry (AID 488806;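 active means aptamer binding inhibition above 30%, about 3 SD of noise from non-fluorescent compounds; inactive means inhibition at or below 30%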); conditions: bead-bound GRK2, FAM-aptamer displacement, at 10 µM, stronger effect = higher value
[10] = molecular target: AP-2 complex subunit beta (Homo sapiens) (UniProt P63010); assay: inhibitors of arrestin peptide binding to AP2, pilot screen, biochemical, validation set, GST-AP2 beads, flow cytometry (AID 504541;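 active means inhibition above 54%, about 3 SD of non-fluorescent compounds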;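 further: AP2 carries R879A mutation and is captured from E. coli lysate; bead-bound FITC arrestin peptide fluorescence measuring arrestin peptide binding to AP2; 0% = DMSO wells and 100% = excess unlabeled arrestin peptide control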); conditions: FITC arrestin peptide, at 10 µM, stronger effect = higher value, AP2 beta2 appendage fragment, R879A mutant
[11] = yeast V-ATPase proton transport modulators, S. cerevisiae, pHLuorin, HTS validation (AID 504600; in the data active means response above about 15%;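 further: plate controls were DMSO for no effect and reference compound for full effect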); conditions: S. cerevisiae pHLuorin cytosolic pH, at 10 µM, stronger effect = higher value
[12] = test system: anti-desmoglein-3 scFv antibody binding to human DSG3; assay: inhibitors of anti-DSG3 scFv binding to DSG3, pilot screen, biochemical, validation compound set, bead-based, flow cytometry (AID 588368;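 active means binding below the plate cutoff, the plate median minus 3 SD, with a reading above zero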;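 further: signal is the median channel fluorescence of bead-bound GFP antibody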); conditions: Protein G beads, DSG3-Fc, scFv-GFP binding, at 10 µM, stronger effect = lower value
[13] = inhibitors of fungal efflux pumps CDR1, CDR2, MDR1, pilot screen, validation compound set, multiplex, phenotypic (AID 588506;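 active means efflux inhibition above 0.42, the validation set average plus 4 SD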;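 further: Nile Red retained in cells so higher fluorescence means more efflux inhibition; 0 = negative control wells and 1 = enniatin B 25 µM full block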); conditions: S. cerevisiae pump-expressing triplex, Nile Red efflux flow cytometry; at 10 µM; stronger effect = higher value; the pumps come from Candida albicans
[14] = molecular target: ATP-binding cassette sub-family B member 6 (Homo sapiens) (UniProt Q9NP58); assay: ABCB6 transporter inhibitors, pilot screen, K562-ABCB6 cells, flow cytometry, validation set (AID 588550;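 active means inhibition above the screen-wide mean plus 3 SD, about 51%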;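 further: 0% = DMSO wells and 100% = benzethonium chloride 70 µM positive control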); conditions: K562-ABCB6 porphyrin accumulation, 1 h, at 10 µM, stronger effect = higher value
[15] = promoters of myeloid differentiation in arrested cells, primary screen, cell-based, GFP/MAC1 double positive, flow cytometry, validation set (AID 588685;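 active means differentiation response of at least 50%, scaled between solvent and reference control, from cells with both markers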;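 further: compound exposure lasts four days before antibody staining and flow analysis; 0% = DMSO wells and 100% = 5 µM fulvestrant positive control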); conditions: ER-HoxA9 marrow cells, stronger effect = higher value, normalized: vehicle 0, fulvestrant 100

Beta-adrenergic receptor kinase 1 (Homo sapiens), sequence (P25098 whole entry, looked up): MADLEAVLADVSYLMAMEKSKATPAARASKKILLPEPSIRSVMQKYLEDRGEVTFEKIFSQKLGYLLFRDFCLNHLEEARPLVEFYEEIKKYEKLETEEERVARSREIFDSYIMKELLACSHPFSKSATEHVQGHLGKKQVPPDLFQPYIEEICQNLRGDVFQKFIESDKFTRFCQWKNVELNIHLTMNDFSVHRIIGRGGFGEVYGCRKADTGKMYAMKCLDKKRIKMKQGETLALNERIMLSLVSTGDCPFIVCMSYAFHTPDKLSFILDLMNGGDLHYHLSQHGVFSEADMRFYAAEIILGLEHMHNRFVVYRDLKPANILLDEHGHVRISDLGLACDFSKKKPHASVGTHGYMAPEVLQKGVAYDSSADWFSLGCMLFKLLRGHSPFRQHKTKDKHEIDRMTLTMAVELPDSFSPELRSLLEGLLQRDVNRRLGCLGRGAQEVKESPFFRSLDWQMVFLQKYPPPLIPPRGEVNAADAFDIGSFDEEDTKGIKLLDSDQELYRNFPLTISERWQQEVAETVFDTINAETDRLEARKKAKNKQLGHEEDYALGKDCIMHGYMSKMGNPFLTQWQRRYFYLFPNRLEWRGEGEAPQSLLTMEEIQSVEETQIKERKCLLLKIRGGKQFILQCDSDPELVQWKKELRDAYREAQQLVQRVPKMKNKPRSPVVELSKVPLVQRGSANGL
ATP-binding cassette sub-family B member 6 (Homo sapiens), sequence (Q9NP58 whole entry, looked up): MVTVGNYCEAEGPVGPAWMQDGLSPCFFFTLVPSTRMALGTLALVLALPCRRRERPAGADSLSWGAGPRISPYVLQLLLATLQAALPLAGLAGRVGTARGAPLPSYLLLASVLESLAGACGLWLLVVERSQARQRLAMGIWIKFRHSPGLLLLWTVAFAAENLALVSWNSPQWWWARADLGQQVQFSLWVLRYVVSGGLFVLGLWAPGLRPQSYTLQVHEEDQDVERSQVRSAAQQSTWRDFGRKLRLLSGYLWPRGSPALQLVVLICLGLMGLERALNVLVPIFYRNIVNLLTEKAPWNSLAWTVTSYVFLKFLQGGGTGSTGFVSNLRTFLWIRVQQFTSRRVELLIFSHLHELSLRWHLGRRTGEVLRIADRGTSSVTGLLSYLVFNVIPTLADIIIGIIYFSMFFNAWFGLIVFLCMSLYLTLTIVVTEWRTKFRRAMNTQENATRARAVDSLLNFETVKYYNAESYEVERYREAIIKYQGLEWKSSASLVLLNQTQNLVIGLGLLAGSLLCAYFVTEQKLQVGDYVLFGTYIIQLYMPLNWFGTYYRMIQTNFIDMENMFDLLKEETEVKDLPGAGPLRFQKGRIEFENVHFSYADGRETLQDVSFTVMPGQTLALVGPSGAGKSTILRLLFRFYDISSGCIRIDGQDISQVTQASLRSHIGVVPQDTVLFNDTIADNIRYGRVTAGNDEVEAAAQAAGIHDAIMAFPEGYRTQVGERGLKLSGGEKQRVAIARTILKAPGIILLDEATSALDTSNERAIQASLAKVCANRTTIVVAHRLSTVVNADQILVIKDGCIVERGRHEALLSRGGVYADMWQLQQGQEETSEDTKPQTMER
Integrin beta-1 (Homo sapiens) + Integrin alpha-4 (Homo sapiens), sequence (P05556 whole entry, looked up): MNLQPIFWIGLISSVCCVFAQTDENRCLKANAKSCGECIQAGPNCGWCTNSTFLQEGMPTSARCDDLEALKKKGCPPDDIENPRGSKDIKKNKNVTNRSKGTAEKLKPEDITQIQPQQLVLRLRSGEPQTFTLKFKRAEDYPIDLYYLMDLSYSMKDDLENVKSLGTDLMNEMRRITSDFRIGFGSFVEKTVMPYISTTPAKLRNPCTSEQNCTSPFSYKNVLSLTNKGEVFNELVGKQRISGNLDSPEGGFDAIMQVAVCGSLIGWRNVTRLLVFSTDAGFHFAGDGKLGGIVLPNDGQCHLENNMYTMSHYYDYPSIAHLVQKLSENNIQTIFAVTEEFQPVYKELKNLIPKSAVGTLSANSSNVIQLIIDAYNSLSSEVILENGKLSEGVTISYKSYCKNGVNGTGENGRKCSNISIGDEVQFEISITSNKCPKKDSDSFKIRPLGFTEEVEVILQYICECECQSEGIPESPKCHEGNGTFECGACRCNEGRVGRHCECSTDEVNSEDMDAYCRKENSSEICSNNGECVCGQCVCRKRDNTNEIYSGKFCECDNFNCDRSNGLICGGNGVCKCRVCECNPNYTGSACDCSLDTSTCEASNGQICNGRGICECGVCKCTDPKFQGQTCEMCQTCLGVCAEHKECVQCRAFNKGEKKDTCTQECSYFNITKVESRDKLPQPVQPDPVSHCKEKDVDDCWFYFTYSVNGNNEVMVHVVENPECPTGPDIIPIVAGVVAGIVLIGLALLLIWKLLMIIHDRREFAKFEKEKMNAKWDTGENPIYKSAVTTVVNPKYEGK
Integrin beta-1 (Homo sapiens) + Integrin alpha-4 (Homo sapiens), sequence (P13612 whole entry, looked up): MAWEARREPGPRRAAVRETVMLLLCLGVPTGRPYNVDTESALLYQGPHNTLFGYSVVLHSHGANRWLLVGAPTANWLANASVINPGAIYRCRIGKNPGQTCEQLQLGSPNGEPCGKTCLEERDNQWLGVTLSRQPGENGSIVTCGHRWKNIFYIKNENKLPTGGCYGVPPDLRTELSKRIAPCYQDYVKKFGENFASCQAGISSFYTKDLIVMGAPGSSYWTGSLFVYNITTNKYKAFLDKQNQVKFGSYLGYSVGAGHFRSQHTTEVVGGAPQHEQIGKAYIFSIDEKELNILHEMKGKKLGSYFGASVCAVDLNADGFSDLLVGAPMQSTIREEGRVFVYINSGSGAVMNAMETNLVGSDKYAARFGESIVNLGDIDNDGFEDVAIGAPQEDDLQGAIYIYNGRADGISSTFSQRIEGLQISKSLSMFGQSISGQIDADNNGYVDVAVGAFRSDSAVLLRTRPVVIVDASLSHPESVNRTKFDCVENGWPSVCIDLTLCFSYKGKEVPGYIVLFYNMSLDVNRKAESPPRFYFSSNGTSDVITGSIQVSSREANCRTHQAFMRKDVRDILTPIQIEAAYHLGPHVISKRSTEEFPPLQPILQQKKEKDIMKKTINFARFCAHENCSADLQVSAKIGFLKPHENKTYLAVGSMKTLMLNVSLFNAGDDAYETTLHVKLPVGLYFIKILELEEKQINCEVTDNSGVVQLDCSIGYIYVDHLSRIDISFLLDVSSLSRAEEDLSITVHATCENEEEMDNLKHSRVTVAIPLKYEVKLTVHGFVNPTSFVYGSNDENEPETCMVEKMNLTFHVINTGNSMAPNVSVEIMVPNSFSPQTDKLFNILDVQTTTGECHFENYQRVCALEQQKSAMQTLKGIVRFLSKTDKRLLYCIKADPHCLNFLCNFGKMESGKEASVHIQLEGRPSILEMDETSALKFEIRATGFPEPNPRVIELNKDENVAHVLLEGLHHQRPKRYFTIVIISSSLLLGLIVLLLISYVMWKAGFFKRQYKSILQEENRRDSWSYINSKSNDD
AP-2 complex subunit beta (Homo sapiens), sequence (P63010 whole entry, looked up, the tested form may be a part, one chain of several): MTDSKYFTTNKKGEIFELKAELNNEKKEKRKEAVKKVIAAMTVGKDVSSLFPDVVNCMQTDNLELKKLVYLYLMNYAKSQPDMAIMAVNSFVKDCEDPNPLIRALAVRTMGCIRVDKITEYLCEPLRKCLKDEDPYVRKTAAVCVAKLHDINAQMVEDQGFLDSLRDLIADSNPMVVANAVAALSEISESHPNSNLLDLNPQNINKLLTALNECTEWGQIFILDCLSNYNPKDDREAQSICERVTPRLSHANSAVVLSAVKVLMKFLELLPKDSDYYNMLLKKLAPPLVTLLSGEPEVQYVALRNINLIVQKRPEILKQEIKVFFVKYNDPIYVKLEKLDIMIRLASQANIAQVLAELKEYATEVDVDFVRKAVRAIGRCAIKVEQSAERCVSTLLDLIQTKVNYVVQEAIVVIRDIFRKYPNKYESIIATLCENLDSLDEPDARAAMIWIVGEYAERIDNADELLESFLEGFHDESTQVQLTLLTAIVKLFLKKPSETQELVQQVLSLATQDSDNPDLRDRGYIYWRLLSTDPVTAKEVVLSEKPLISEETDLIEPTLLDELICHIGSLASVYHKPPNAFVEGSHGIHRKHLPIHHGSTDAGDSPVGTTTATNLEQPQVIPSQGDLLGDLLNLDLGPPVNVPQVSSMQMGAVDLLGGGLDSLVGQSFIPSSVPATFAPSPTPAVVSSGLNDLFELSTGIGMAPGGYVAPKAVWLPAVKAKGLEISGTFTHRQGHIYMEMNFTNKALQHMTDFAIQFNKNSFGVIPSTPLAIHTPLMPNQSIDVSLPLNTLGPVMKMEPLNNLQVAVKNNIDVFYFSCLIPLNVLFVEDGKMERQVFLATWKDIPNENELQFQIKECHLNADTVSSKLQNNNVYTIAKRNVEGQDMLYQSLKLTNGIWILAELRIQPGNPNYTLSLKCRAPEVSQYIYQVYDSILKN

SMILES	percent of DMSO control GFP [1]	GFP response vs DMSO [2]	percent response of DMSO control [3]	GFP response vs DMSO [4]	GFP response, % of DMSO [5]	double positive events [6] [%]	vesicle binding response [6]	inhibition [7]	superoxide response (% of plate) [8]	aptamer binding inhibition [9]	inhibition [10]	response [11]	binding (% of control) [12]	efflux inhibition (fraction of control) [13]	inhibition [14]	differentiation response [15]
COc1c(C)cc(C(=O)C2CCCN(Cc3ccc(Oc4ncccn4)cc3)C2)cc1C (stereo not given)	99.5% (inactive)	107% (inactive)	112% (inactive)	103% (inactive)	103% (inactive)	56.4	202% (inactive)	-4.9% (inactive)	99.2% (inactive)	0% (inactive)	4.02% (inactive)	0.79% (inactive)	101% (inactive)	-0.01 (inactive)	5% (inactive)	-30.9% (inactive)
O=C(CC(C(=O)O)c1c[nH]c2ccccc12)c1ccccc1 (stereo not given)	101% (inactive)	109% (inactive)	98.8% (inactive)	103% (inactive)	96.3% (inactive)	58.5	147% (inactive)	10% (inactive)	92.2% (inactive)	4% (inactive)	11.2% (inactive)	-1.72% (inactive)	102% (inactive)	0.03 (inactive)	3% (inactive)	-5.05% (inactive)
C/C(=N\N=C1\NC(=O)C(CC(=O)Nc2ccc(Cl)cc2)S1)c1ccco1 (stereo not given)	105% (inactive)	101% (inactive)	104% (inactive)	91.3% (inactive)	99.1% (inactive)	54.2	112% (inactive)	-17% (inactive)	101% (inactive)	16% (inactive)	3.65% (inactive)	-0.13% (inactive)	94.4% (inactive)	0.22 (inactive)	8% (inactive)	0% (inactive)
CCc1c(C)c2ccc(OCC(=O)OC(C)C)c(C)c2oc1=O	98.1% (inactive)	96.9% (inactive)	93% (inactive)	89.3% (inactive)	88.5% (inactive)	57.1	142% (inactive)	7.22% (inactive)	101% (inactive)	-3% (inactive)	19.5% (inactive)	3.44% (inactive)	101% (inactive)	0.29 (inactive)	8% (inactive)	-18% (inactive)
CCc1cc2c(=O)c(-c3nc4ccccc4n3C)coc2c(CN2CCN(C)CC2)c1O	107% (inactive)	107% (inactive)	110% (inactive)	101% (inactive)	100% (inactive)	49.7	149% (inactive)	17.5% (inactive)	105% (inactive)	2% (inactive)	2.16% (inactive)	4.87% (inactive)	102% (inactive)	-0.54 (inactive)	7% (inactive)	-0.2% (inactive)
O=[N+]([O-])c1ccc2cn[nH]c2c1	102% (inactive)	106% (inactive)	102% (inactive)	93.3% (inactive)	97.3% (inactive)	60.3	265% (inactive)	12.8% (inactive)	97.5% (inactive)	1% (inactive)	-5.23% (inactive)	-6.52% (inactive)	98.2% (inactive)	-0.05 (inactive)	10% (inactive)	-8.27% (inactive)
Cc1ccccc1OCCSc1nc2ncnc(N)c2[nH]1	97.3% (inactive)	105% (inactive)	104% (inactive)	99.4% (inactive)	103% (inactive)	51.9	163% (inactive)	8.15% (inactive)	97.8% (inactive)	2% (inactive)	-6.91% (inactive)	3.1% (inactive)	96.7% (inactive)	0.06 (inactive)	1% (inactive)	-8.27% (inactive)
COc1ccc(OC)c(-c2oc3ccccc3c(=O)c2O)c1	102% (inactive)	96.9% (inactive)	96.9% (inactive)	110% (inactive)	101% (inactive)	57	182% (inactive)	-8.64% (inactive)	102% (inactive)	2% (inactive)	-1.44% (inactive)	5.05% (inactive)	97.5% (inactive)	-0.01 (inactive)	-4% (inactive)	-26% (inactive)
COC(=O)c1ccc(COc2ccc3c(C)c(C)c(=O)oc3c2C)o1	101% (inactive)	97.9% (inactive)	96.9% (inactive)	92.3% (inactive)	91.6% (inactive)	57.7	157% (inactive)	14.7% (inactive)	96.2% (inactive)	3% (inactive)	4.76% (inactive)	-2.54% (inactive)	102% (inactive)	0.06 (inactive)	11% (inactive)	9.49% (inactive)
O=C(O)c1ccccc1O	101% (inactive)	101% (inactive)	96.9% (inactive)	97.4% (inactive)	98.8% (inactive)	59	178% (inactive)	15.6% (inactive)	100% (inactive)	3% (inactive)	0.05% (inactive)	-0.04% (inactive)	104% (inactive)	0.44 (active)	0% (inactive)	-9.89% (inactive)
